For some assays here: Results with a measured potency or affinity are listed apart.
Experiments:
Parameters in all cases: scale not given: direction of the effect not stated beside the values
[1] = target: Protein translocase subunit SecA (Escherichia coli (strain K12)) (UniProt P10408); test: Assay to Identify E. coli SecA ATPase Inhibitors; type: functional; details: 30 µM
[2] = target: T1, Ubiquitin-activating enzyme e1, putative (Leishmania donovani (strain BPK282A1)) (UniProt E9BSI1); test: Leishmania donovani Ubiquitin Activating Enzyme (LdE1); type: functional; details: 30 µM
T1 sequence (whole entry): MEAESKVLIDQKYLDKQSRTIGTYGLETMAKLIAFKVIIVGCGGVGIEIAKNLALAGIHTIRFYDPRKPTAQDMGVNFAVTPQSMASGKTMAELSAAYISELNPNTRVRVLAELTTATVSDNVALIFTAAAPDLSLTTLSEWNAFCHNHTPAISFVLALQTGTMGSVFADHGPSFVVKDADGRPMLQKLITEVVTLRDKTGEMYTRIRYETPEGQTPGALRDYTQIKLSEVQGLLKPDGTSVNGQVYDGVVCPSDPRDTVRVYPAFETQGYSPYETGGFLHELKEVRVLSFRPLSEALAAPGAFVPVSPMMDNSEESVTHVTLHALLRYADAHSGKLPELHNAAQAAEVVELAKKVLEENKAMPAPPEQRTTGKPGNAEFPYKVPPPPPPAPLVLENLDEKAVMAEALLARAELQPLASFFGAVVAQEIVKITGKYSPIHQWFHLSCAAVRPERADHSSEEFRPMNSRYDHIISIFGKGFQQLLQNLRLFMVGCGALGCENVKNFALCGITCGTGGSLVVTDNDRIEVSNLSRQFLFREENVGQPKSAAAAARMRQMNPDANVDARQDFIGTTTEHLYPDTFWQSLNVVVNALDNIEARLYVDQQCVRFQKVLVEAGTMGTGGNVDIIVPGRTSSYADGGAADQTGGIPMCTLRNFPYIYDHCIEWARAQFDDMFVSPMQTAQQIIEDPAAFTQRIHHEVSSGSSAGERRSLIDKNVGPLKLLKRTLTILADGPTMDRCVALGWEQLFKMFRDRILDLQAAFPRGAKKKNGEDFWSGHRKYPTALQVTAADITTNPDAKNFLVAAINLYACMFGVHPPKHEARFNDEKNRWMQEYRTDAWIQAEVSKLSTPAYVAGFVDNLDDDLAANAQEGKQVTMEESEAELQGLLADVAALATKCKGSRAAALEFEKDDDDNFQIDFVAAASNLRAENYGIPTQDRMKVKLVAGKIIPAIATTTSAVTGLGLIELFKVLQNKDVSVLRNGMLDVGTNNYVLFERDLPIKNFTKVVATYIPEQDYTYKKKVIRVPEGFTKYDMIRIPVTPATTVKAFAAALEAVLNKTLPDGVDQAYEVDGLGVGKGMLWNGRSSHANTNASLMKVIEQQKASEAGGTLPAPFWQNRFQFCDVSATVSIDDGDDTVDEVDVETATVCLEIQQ

[3] = target: AMP-activated protein kinase, AMPK (Homo sapiens) (UniProt P54646+O43741+P54619+Q9UGJ0+Q9Y478+Q13131+Q9UGI9); test: AMP-dependent Kinase enzyme assay. An in vitro enzyme assay that detects ADP turnover that is directly proportional to AMPK activity. This uses naive AMPK that is activated during the assay with MK-8722; type: functional; details: 30 µM
[4] = target: Sialic acid-binding Ig-like lectin 9 (Homo sapiens) (UniProt Q9Y336); test: Hs-Siglec9 ALPHAscreen SOP 20170721; details: 10 µM
Chain of Sialic acid-binding Ig-like lectin 9 (Homo sapiens) (Q9Y336 whole entry): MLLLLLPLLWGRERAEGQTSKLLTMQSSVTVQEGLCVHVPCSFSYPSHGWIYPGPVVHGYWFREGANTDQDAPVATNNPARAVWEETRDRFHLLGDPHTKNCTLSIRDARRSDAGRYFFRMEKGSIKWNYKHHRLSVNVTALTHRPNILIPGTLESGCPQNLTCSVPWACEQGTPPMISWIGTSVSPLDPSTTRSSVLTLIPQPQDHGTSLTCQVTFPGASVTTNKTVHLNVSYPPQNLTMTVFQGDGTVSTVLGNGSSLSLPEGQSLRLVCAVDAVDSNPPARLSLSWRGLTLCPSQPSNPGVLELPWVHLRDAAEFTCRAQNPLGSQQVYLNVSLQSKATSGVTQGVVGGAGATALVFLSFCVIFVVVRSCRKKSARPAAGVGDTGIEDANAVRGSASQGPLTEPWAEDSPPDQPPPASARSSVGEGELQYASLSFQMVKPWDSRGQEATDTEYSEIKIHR

[5] = tested on: Trypanosoma cruzi; test: Trypanosoma cruzi phosphomannomutase and mannose-1-phosphate guanylyltransferase assay; type: functional; details: 10 µM
[6] = target: T2, Arginase-2, mitochondrial (Homo sapiens) (UniProt P78540); test: in vitro enzyme assay to detect the production of urea directly proportional to the activity of Arginase II; type: functional; details: 33.3 µM; also: in the data most compounds retested in dose-response had high values
T2 sequence (whole entry): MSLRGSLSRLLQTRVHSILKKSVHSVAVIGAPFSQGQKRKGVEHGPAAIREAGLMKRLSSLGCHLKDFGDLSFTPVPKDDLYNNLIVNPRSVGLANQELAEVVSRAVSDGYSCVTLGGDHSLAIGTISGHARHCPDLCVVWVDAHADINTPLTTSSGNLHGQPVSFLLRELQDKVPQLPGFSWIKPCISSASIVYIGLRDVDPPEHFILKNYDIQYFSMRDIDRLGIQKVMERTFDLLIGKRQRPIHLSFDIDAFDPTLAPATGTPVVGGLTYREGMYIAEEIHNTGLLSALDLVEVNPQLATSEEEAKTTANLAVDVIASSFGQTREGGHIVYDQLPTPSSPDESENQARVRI

[7] = target: T3, Proteasome subunit beta (Trypanosoma cruzi) (UniProt O96673); test: Trypanosoma cruzi proteasome chymotrypsin-like activity (TcProtChymo) assay.; also: in the data most compounds retested in dose-response had high values; type: functional; details: 9.37 µM
T3 sequence (whole entry): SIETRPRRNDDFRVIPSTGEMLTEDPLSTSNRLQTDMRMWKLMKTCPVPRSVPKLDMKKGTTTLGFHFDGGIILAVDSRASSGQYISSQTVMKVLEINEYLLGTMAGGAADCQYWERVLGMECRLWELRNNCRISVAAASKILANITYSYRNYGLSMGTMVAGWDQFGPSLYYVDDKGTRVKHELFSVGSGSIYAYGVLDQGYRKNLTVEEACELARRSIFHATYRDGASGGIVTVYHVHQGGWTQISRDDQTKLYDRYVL

[8] = organism: Homo sapiens; test: To identify inhibition of the IFN signalling (Jak-Stat) pathway via expression of an eGFP reporter gene under the control of an IFN-stimulated response element (ISRE) containing MxA promoter.; type: functional; details: 30 µM
[9] = target: T4, Tyrosyl-tRNA synthetase, putative (Trypanosoma cruzi (strain CL Brener)) (UniProt Q4DSP6); test: Trypanosoma cruzi tyrosyl tRNA synthetase (TcYRS) _High Tyrosine SOP; type: functional; details: 30 µM; also: in the data most compounds retested in dose-response had high values
T4 sequence (whole entry): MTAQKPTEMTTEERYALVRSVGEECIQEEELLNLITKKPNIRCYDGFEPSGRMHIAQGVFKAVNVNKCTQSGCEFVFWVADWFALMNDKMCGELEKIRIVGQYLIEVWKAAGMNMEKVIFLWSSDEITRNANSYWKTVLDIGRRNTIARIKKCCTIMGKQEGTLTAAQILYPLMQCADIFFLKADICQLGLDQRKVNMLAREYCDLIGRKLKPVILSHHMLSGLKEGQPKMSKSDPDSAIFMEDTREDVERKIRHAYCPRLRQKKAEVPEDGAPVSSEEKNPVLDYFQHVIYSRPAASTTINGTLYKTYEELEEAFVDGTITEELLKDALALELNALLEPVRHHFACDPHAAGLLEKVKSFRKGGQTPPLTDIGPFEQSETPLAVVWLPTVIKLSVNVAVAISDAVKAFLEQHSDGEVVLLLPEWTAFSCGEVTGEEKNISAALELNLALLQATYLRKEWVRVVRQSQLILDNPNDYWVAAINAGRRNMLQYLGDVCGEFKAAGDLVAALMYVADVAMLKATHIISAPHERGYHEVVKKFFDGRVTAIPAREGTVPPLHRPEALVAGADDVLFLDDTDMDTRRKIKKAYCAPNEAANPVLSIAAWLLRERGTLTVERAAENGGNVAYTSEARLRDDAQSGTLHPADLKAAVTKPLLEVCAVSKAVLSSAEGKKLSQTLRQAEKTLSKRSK

[10] = target: T4, Tyrosyl-tRNA synthetase, putative (Trypanosoma cruzi (strain CL Brener)); test: Trypanosoma cruzi tyrosyl tRNA synthetase (TcYRS) SOP; type: functional; details: 30 µM
[11] = target: Chromo domain-containing protein 1 (Saccharomyces cerevisiae (strain ATCC 204508 / S288c) (Baker's yeast)) (UniProt P32657); test: ScCHD-1 Enzyme Inhibition Assay; type: functional; details: 30 µM; also: in the data most compounds retested in dose-response had high values
Chain of Chromo domain-containing protein 1 (Saccharomyces cerevisiae (strain ATCC 204508 / S288c) (Baker's yeast)) (P32657 whole entry, the tested form may be a part): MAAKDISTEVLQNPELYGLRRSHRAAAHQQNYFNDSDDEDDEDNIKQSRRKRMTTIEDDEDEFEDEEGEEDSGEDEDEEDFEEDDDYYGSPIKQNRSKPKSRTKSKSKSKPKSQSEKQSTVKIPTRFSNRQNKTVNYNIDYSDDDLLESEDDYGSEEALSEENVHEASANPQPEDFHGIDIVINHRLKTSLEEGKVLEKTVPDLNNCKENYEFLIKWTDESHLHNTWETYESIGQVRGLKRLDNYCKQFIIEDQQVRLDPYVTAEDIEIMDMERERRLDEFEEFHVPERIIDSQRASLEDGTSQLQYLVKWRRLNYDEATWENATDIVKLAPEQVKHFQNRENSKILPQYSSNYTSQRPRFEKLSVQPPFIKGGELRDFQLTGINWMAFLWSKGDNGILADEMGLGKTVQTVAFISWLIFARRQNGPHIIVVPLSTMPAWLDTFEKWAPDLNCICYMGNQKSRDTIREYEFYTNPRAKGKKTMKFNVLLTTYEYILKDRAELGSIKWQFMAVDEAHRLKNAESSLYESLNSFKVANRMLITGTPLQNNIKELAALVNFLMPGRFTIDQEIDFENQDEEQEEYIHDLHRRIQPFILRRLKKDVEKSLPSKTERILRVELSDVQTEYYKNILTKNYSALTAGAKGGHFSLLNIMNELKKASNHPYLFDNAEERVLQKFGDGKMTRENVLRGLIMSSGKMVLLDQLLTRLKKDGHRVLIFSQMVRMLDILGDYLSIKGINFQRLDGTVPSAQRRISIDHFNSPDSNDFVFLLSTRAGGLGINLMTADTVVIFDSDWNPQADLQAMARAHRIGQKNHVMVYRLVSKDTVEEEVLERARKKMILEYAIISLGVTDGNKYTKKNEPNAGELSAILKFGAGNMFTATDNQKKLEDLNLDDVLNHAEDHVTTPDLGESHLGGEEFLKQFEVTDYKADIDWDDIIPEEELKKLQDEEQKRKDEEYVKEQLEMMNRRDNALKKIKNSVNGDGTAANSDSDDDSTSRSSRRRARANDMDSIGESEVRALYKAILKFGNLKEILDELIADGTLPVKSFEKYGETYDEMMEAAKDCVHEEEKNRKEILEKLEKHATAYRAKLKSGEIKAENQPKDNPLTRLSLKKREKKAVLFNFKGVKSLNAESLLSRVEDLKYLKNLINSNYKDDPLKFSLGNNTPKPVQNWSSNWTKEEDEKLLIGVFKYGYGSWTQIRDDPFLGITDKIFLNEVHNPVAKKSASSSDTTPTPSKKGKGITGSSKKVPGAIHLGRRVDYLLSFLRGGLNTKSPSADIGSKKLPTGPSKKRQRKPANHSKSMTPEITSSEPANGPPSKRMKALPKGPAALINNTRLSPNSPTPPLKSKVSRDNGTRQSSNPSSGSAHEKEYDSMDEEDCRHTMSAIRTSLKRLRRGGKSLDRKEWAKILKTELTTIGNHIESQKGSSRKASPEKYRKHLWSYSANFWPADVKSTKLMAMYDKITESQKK

Chain of Protein translocase subunit SecA (Escherichia coli (strain K12)) (P10408 whole entry): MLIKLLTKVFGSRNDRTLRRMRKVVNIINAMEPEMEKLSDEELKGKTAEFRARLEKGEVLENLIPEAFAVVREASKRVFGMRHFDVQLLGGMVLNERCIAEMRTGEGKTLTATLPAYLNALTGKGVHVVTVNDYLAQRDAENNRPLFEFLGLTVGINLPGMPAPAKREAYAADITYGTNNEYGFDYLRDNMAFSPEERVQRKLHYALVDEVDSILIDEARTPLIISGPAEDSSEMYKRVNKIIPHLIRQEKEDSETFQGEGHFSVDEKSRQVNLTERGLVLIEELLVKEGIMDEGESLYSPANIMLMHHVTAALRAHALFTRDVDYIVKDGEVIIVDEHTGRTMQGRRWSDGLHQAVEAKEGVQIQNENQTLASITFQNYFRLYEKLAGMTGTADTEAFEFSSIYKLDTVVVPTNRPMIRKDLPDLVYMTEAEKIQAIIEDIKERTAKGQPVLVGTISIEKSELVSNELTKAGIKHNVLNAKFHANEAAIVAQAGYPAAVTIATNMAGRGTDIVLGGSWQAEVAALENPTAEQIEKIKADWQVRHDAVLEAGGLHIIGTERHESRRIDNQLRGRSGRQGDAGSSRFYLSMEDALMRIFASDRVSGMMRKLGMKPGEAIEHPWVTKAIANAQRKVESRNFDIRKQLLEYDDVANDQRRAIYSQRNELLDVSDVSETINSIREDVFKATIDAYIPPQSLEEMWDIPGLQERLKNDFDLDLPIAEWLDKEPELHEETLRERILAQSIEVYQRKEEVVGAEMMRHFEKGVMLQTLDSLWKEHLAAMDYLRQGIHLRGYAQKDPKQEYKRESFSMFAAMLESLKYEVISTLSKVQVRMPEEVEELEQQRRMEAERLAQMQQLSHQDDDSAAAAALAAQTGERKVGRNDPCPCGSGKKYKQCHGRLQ

SMILES | Percent Effect [1] [%] | Percent Effect [2] [%] | Percent Effect [3] [%] | Percent Effect [4] [%] | Percent Effect [5] [%] | Percent Effect [6] [%] | Percent Effect [7] [%] | Percent Effect [8] [%] | Percent Effect [9] [%] | Percent Effect [10] [%] | Percent Effect [11] [%]
CC1CN(CC(=O)Nc2nncs2)CCN1Cc1nccn1C (configuration not stated) | -6.24 | 8.11 | -5.38 | -3.66 | -2.69 | 0.924 | 4.67 | 12 | 4.95 | 6.1 | 8.11
CN(C)S(=O)(=O)N1CC[C@@H]2CN(Cc3cnn(C)c3)C[C@@H]2C1 | -6.2 | -2.6 | 26.8 | -2.67 | -4.63 | 0.645 | 0.696 | 33.3 | -1.06 | -1.28 | -3.27
CCCOCC(=O)NC1CCc2nc(C)cn2C1 (configuration not stated) | -4.43 | 5.26 | 8.68 | 1.69 | -2.04 | -9.47 | 17.2 | 0.806 | 7.45 | 13 | -0.543
Cc1ncc(CNCC2CCCN2c2cccnn2)s1 (configuration not stated) | 0.235 | 8.86 | -1.3 | -1.84 | 3.79 | 5.38 | 15.9 | 22.7 | 9.38 | 12.7 | -17.8
CCc1ccc(CN2CCCC(CO)(CCOC)C2)cc1 (configuration not stated) | -2.06 | -5.41 | -3.48 | -7.57 | -4.79 | -6.7 | -0.258 | -5.11 | -1.07 | 1.24 | 1.15
c1cnc(N2C[C@H]3CCN(c4cccnc4)C[C@H]3C2)nc1 | -6.23 | -5.41 | -3.42 | -2.92 | -2.15 | -0.417 | 26.1 | 6.67 | 5.94 | 13.4 | 7.23
CC(C)N(CC(N)=O)Cc1csc(COc2ccc(F)cc2)n1 | -3.17 | 25.3 | -6.77 | 1.71 | 7.65 | -4.18 | 8.76 | 63.8 | 5.42 | 24.1 | -4.66
CNC(=O)C1CCN(C(=O)CCn2cccn2)CC1 | -7.35 | 13.5 | 2.1 | 7.36 | -4.92 | 5.73 | -1.44 | 19.3 | -0.99 | -1.22 | 6.84
COc1ccc(NC(=O)CCC2CCCN(Cc3ncon3)C2)cc1Cl (configuration not stated) | -3.35 | 10.7 | -3.08 | 17.1 | 2.82 | 7.81 | 24.8 | -6.37 | 8.2 | 18.5 | 92.7
CCn1ncc2c1C(COCC1CC1)CN(C(=O)c1cccs1)C2 (configuration not stated) | 1.75 | 24.7 | -1.43 | 2.69 | -0.794 | -6.39 | 13.6 | 21.1 | 7.29 | 13.6 | -3.6
COCCN1CCC2(CC1)CC(COC)N(c1ncccn1)C2 (configuration not stated) | -4.36 | 7.79 | 1.21 | 1.5 | 1.48 | -19.3 | 7.99 | -6.06 | 3.23 | 3.7 | 1.23
COCCNc1ccc(CNC(=O)Nc2cn[nH]c2)cc1 | -0.0653 | 20.2 | -7.85 | 0.901 | -10.5 | 3.42 | 1.06 | 20.9 | 3.45 | 11.4 | -5.01
CCNC(=O)[C@@H]1C[C@H](NC(=O)c2cncnc2C)CN1CCCSC | -2.84 | 5.48 | -7.63 | 3.4 | 3.17 | -3.59 | 9.68 | -11.3 | 4.17 | 13.6 | -0.349
COc1ccc(CN2CCn3c(CNS(C)(=O)=O)nnc3C2)cc1 | -9.41 | 5.41 | -37.8 | -5.71 | -16.5 | -3.5 | 2.77 | 14.7 | 0 | 5.13 | 1
CC(C)n1ccnc1C1CCCN(c2ccccn2)C1 (configuration not stated) | -4.71 | 5.33 | -0.644 | 4 | -2.43 | 0 | 18.7 | 15.1 | 3.83 | 11.1 | -7.89
CCCNC(=O)CCC(=O)Nc1ccc(-n2cncn2)c(F)c1 | -7 | 2.63 | -2.96 | 4.31 | -6.2 | -2.68 | -0.501 | 29.1 | -0.49 | 0 | -1.12
Cc1nc(CN2C(=O)C[C@@H]3[C@@H]2CCN3C(=O)C2CCOCC2)cs1 | -0.279 | 8.22 | -5.72 | 3.96 | 4.17 | -5.19 | 8.82 | -4.21 | 1.04 | -3.7 | -3.04
Cc1c(I)cccc1C(=O)NCC1(CO)CC1 | -4.35 | 13.5 | -3.32 | 13.5 | 7.14 | 0.952 | 1.38 | -9.36 | 0.529 | 14.6 | -4.29
CC(=O)N1CCC(C(=O)N(C)[C@@H]2CCC[C@@H](N3CCCC3)[C@@H]2O)CC1 | -6.98 | 20.3 | -7.25 | -2.3 | 6.13 | -2.09 | 13.4 | 13.2 | 5.38 | 22.1 | -22.6
O=C(COc1cccc2c1CCC2=O)NCCSc1ccccc1 | -1.44 | 5.26 | 7.61 | -2.93 | -2.63 | 10.7 | 8.92 | 20.8 | -2.13 | 7.79 | -5.02
Cc1cc(C)c(CNC(=O)N2CCN(c3ncccn3)CC2)c(=O)[nH]1 | -6.02 | 7.89 | -4.85 | 6.02 | 5.08 | 3.45 | 16.5 | 2.72 | 3.43 | 7.32 | -10.9
COc1ccc(C(O)CNc2c(C#N)c(=O)n(C)c(=O)n2C)cc1 (configuration not stated) | 0.0916 | 12.7 | 4.15 | -13.6 | -6.33 | 5.32 | 2.87 | 9.61 | 5.42 | 11.4 | -5.56

Reference: ChEMBL document CHEMBL3988442, “University of Dundee, Small-Polar-MMV Screening Library” (2021)
